Reference: PubChem BioAssay (Tox21)
Where “and” joins values, the source holds several entries; their conditions need not be identical. Identical values can stand only once. Results filed as inconclusive are left out. Calls of active or inactive are those of the source. Unless noted, calls follow the shape of the dose curve; as a rule, active = well fitted curve in the direction sought with a large enough effect in the repeat runs; inconclusive = weak or mixed curves; inactive = no such curve, though single readings can be large; an effect the other way counts as inactive or inconclusive.

How the values were obtained:
[1] = biological target: Progesterone receptor (Homo sapiens) (UniProt P06401); experiment: qHTS assay to identify small molecule antagonists of the progesterone receptor (PR) signaling pathway (AID 1346795; active = well fitted inhibition curve with a large enough effect in the signal ratio in the repeat runs, not every such curve was filed as active; the % refers to the signal ratio; also: potency is read from the fitted curve at half-maximal effect)
Sequence of Progesterone receptor (Homo sapiens) (P06401 whole entry, looked up): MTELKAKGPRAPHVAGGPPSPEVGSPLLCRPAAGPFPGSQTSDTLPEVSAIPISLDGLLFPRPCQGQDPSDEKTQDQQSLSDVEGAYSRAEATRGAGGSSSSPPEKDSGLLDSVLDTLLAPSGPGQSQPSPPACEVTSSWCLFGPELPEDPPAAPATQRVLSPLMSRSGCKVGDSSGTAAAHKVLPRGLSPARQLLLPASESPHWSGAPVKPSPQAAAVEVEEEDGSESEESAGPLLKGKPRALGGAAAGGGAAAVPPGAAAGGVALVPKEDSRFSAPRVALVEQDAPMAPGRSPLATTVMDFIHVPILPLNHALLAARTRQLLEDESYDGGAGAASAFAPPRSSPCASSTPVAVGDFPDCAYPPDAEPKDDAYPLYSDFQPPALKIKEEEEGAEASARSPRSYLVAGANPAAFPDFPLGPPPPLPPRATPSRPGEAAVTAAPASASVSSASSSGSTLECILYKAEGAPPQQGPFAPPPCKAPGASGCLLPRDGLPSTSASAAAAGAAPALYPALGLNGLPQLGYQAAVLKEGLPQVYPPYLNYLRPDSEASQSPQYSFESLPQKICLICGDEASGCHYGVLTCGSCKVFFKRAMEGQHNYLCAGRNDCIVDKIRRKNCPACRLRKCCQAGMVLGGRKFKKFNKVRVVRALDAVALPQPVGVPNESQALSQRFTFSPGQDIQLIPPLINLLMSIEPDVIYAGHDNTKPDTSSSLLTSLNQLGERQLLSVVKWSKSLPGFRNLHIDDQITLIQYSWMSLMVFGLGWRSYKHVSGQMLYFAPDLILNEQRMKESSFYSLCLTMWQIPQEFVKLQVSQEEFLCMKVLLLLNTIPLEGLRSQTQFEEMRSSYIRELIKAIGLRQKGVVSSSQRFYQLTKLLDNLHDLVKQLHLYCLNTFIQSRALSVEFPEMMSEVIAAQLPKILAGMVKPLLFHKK
Procedure, shortened: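 PR-UAS-bla HEK293T cells carrying a UAS-driven beta-lactamase reporter were plated in medium with 2% charcoal-stripped FBS and rested 6 hr at 37C. Compounds were added with 1 nM R5020 (final) for 16 hr, then FRET substrate loaded 2 hr at room temperature.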

[2] = qHTS assay to identify small molecule antagonists of the progesterone receptor (PR) signaling pathway - cell viability counter screen (AID 1346798); also: series mostly up to about 92 µM; nearly all actives have a fitted effect of over 50% in size
Procedure, shortened: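 PR-UAS-bla HEK293T cells in medium with 2% charcoal-stripped FBS were treated with compounds plus R5020 for 16 hr at 37C. Cell viability was then read by CellTiter-Glo luminescence after 30 min at room temperature in the same wells.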

[3] = qHTS assay to identify small molecule agonists of the progesterone receptor (PR) signaling pathway - cell viability counter screen (AID 1346799; calls by dose curve; also: nearly all actives have a fitted effect of over 45% in size)
Procedure, shortened: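 PR-UAS-bla HEK293T cells, 3,000 per well in medium with 2% charcoal-stripped FBS, were preincubated 6 hr at 37C, then exposed to compounds for 16 hr; viability was read as CellTiter-Glo luminescence after 30 min at room temperature.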

[4] = qHTS assay to identify small molecule agonists of the TGF-beta/Smad signaling pathway - cell viability counter screen (AID 1346829); also: top concentration of the series differs between compounds; nearly all actives have a fitted effect of over 45% in size
Procedure, shortened: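 Here the cytotoxicity of library compounds is measured in SBE-bla HEK 293T cells treated for 5 hr, using CellTiter-Glo added to wells already read for the beta-lactamase reporter.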

[5] = qHTS assay to identify small molecule agonists of the TGF-beta/Smad signaling pathway (AID 1346859; active = well fitted activation curve with a large enough effect in the signal ratio in the repeat runs, not every such curve was filed as active; the % refers to the signal ratio; also: series mostly up to about 77 µM)
Procedure, shortened: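 HEK 293T cells stably carrying a beta-lactamase reporter driven by the Smad binding element were seeded overnight, exposed to DMSO-dissolved compounds for 5 hr at 37 C, 5% CO2, then loaded with FRET substrate for 2 hr at room temperature.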

[6] = Human pregnane X receptor (PXR) small molecule agonists, qHTS cell viability counter screen (AID 1346977); also: nearly all actives have a fitted effect of over 50% in size; also: potency is read from the fitted curve at half-maximal effect
Procedure, shortened: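 PXR-Luc HepG2 cells in medium with 5% charcoal-stripped FBS were pre-incubated 5hr, then exposed to compounds for 24hr at 37C. Viability was read in the same wells by CellTiter-Fluor fluorescence, reagent added after 23hr with a 1hr incubation.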

[7] = Caspase-3/7 induction in HepG2 cells by small molecules, qHTS assay (AID 1346978); also: nearly all actives have a fitted effect of over 15% in size
Procedure, shortened: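 Caspase-3/7 induction was measured by Caspase-Glo 3/7 luminescence (30 min, room temperature) after a 17 hr compound exposure of wild-type HepG2 cells seeded at 2,000 per well and pre-incubated 5 hr.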

[8] = Caspase-3/7 induction in CHO-K1 cells by small molecules, qHTS cell viability counter screen (AID 1346979); also: nearly all actives have a fitted effect of over 35% in size; also: potency is read from the fitted curve at half-maximal effect
Procedure, shortened: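 Wild-type CHO-K1 cells were seeded at 1,500 per well, rested 5hr at 37 C, then exposed to compounds in DMSO. After 16hr, CellTiter-Fluor reagent was added and fluorescence read 1hr later as the viability measure.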

[9] = Caspase-3/7 induction in HepG2 cells by small molecules, qHTS cell viability counter screen (AID 1346981); also: nearly all actives have a fitted effect of over 30% in size; also: potency is read from the fitted curve at half-maximal effect
Procedure, shortened: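 Counter screen for cytotoxicity: HepG2 exposed 16 hr to compounds, then CellTiter-Fluor viability signal (fluorescence, 1 hr reagent incubation).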

[10] = biological target: Nuclear receptor subfamily 1 group I member 2 (Homo sapiens) (UniProt O75469); experiment: Human pregnane X receptor (PXR) small molecule agonists, qHTS assay (AID 1346982); also: nearly all actives have a fitted effect of over 35% in size; also: potency is read from the fitted curve at half-maximal effect
Sequence of Nuclear receptor subfamily 1 group I member 2 (Homo sapiens) (O75469 whole entry, looked up): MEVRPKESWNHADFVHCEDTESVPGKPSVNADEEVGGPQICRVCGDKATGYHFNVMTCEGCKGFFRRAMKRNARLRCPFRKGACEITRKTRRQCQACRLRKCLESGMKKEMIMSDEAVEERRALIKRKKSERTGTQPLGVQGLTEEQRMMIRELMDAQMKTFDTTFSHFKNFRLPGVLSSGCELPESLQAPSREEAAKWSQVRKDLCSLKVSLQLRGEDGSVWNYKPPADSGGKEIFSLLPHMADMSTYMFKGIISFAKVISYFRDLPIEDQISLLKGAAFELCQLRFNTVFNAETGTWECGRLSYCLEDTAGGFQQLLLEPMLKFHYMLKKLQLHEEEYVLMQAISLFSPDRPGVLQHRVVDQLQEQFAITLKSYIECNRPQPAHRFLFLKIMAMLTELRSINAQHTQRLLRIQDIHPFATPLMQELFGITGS
Procedure, shortened: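 Luminescence (ONE-Glo, 30 min RT) after 24 hr compound exposure of PXR-Luc HepG2 cells; cells rested 5 hr post-plating in 5% charcoal-stripped FBS medium.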

[11] = biological target: Nuclear receptor subfamily 1 group I member 2 (Rattus norvegicus) (UniProt Q9R1A7); experiment: Rat pregnane X receptor (rPXR) activation by small molecules, qHTS assay (AID 1346983); conditions: rPXR luciferase reporter cells, One-Glo luminescence, 24 h; stronger effect = higher value; also: nearly all actives have a fitted effect of over 20% in size
Sequence of Nuclear receptor subfamily 1 group I member 2 (Rattus norvegicus) (Q9R1A7 whole entry, looked up): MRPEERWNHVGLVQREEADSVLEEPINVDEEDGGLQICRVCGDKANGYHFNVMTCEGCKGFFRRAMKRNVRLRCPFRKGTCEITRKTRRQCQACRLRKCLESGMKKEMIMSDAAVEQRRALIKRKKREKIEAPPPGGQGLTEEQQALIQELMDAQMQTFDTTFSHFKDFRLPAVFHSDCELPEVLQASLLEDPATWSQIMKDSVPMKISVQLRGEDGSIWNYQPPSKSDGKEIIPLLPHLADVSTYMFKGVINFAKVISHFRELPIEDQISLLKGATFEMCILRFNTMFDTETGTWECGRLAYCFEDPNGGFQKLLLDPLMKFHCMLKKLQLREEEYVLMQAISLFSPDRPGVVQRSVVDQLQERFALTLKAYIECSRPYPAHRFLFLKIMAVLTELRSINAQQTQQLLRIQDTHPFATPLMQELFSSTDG
Procedure, shortened: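 Luminescent readout (One-Glo luciferase, 30 min room temperature) followed 24 hr compound treatment at 37 C of rPXR cells plated 2,000 per well and preincubated 5hr; qHTS format with compounds delivered in DMSO.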

[12] = biological target: Nuclear receptor subfamily 1 group I member 2 (Homo sapiens) (UniProt O75469); experiment: CYP3A4 induction through human pregnane X receptor (PXR) by small molecules, qHTS assay (AID 1346984); also: nearly all actives have a fitted effect of over 40% in size
Procedure, shortened: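 DPX-2 reporter cells; 24h cpd, 37C; Luciferin-IPA 3uM final x3h; One-Glo 30 min RT; lumi read.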

[13] = biological target: Nuclear receptor subfamily 1 group I member 2 (Homo sapiens) (UniProt O75469); experiment: Human pregnane X receptor (PXR) activation by small molecules, qHTS assay (AID 1346985); also: nearly all actives have a fitted effect of over 40% in size
Procedure, shortened: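 DPX-2 cells (HepG2 co-transfected with a PXR response element and a CYP3A4-promoter luciferase construct) were seeded at 2,000 per well, rested 5 hr at 37C, then exposed to DMSO-dissolved compounds for 24 hr. Activation was read as luciferase luminescence.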

[14] = biological target: Acetylcholinesterase (Homo sapiens) (UniProt P22303); experiment: Acetylcholinesterase (AChE) small molecule antagonists: colormetric cell-based qHTS assay (AID 1347395; calls by dose curve; also: nearly all actives have a fitted effect of over 30% in size)
Sequence of Acetylcholinesterase (Homo sapiens) (P22303 whole entry, looked up): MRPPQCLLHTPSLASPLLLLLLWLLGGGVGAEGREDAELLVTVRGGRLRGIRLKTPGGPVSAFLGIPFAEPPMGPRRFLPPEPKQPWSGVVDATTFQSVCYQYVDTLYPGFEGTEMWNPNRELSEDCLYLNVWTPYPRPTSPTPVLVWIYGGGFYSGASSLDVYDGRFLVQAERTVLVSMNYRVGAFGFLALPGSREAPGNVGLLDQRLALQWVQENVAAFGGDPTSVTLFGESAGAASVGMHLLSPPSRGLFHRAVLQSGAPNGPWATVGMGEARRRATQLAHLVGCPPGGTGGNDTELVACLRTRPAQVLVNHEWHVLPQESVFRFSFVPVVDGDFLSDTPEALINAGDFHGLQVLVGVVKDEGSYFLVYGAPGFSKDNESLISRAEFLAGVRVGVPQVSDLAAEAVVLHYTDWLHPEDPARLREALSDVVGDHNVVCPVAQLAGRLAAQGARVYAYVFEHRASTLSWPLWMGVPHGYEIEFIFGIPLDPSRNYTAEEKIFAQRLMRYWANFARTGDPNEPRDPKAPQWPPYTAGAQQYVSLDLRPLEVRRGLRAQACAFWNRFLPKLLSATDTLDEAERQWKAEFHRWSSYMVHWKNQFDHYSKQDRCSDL
Procedure, shortened: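 SH-SY5Y cells, plated overnight at 37 C, were exposed to compounds for 30 min at 37 C and 5% CO2. Acetylthiocholine plus DTNB was then added, and thiocholine from endogenous AChE was quantified colorimetrically after 90 min at 37 C.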

[15] = biological target: Acetylcholinesterase (Homo sapiens) (UniProt P22303); experiment: Acetylcholinesterase (AChE) small molecule antagonists: enzyme-based qHTS assay (AID 1347397; calls by dose curve; also: nearly all actives have a fitted effect of over 55% in size); conditions: Potency: AChE enzyme activity inhibition; outcome: AChE enzyme activity inhibition
Procedure, shortened: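 Absorbance-based detection of thiocholine with DTNB served as the read-out. Recombinant human AChE was exposed to compound for 30 min at RT before a 10 min RT incubation with acetylthiocholine.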

[16] = biological target: Acetylcholinesterase (Homo sapiens) (UniProt P22303); experiment: Acetylcholinesterase (AChE) small molecule antagonists: fluorescence cell-based qHTS assay (AID 1347398; calls by dose curve; also: nearly all actives have a fitted effect of over 50% in size); conditions: Potency: AChE activity; outcome: AChE activity
Procedure, shortened: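 Fluorimetric cell-based assay: intact SH-SY5Y cells, 30 min compound preincubation at 37 C, acetylthiocholine substrate with thiol probe Thiolite Green, 40 min RT development, fluorescence 490/520 nm.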

[17] = qHTS assay to identify small molecule antagonists of the TGF-beta/Smad signaling pathway - cell viability counter screen (AID 1346824); also: nearly all actives have a fitted effect of over 50% in size
Procedure, shortened: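 Cytotoxicity counter-screen run in the same wells as the beta-lactamase Smad reporter read: CellTiter-Glo luminescence after 30 min at room temperature. HEK 293T SBE-bla cells had 5 hr compound exposure at 37 C with TGF-beta1 (0.25 ng/mL stock).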

[18] = Caspase-3/7 induction in CHO-K1 cells by small molecules, qHTS assay (AID 1346980); also: nearly all actives have a fitted effect of over 15% in size
Procedure, shortened: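 Luminescent Caspase-Glo 3/7 read (30min, room temperature) quantified apoptosis induction. Cells were wild-type CHO-K1, treated with compound for 17hr at 37 C and 5% CO2.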

[19] = biological target: Thyrotropin-releasing hormone receptor (Homo sapiens) (UniProt P34981); experiment: qHTS assay to identify small molecule agonists of the thyrotropin-releasing hormone receptor (TRHR) signaling pathway (AID 1346891; calls by dose curve; also: series mostly up to about 58 µM)
Sequence of Thyrotropin-releasing hormone receptor (Homo sapiens) (P34981 whole entry, looked up): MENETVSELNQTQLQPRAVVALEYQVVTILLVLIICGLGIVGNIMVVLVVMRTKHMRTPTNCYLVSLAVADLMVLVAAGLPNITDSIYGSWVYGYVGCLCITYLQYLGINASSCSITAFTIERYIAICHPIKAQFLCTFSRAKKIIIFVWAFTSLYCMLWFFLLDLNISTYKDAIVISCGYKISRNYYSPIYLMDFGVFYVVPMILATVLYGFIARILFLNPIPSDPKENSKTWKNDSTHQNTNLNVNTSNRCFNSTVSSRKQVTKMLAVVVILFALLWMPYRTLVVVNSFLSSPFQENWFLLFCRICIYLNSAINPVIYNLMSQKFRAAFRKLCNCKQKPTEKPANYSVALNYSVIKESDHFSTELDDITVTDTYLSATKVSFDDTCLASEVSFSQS
Procedure, shortened: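 TRHR-expressing HEK293 cells were plated 18 h at 37 °C/5% CO2, loaded with calcium dye 2 h at 37 °C, then given compound in DMSO; fluorescence was read kinetically for 3 min at 1 s intervals.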

[20] = biological target: Thyrotropin-releasing hormone receptor (Homo sapiens) (UniProt P34981); experiment: qHTS assay to identify small molecule antagonists of the thyrotropin-releasing hormone receptor (TRHR) signaling pathway (AID 1346877; active = well fitted inhibition curve with a large enough effect in the repeat runs, not every such curve was filed as active; also: series mostly up to about 51 µM)
Procedure, shortened: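 In this cell-based calcium flux format, HEK293 cells expressing TRHR received test compound for 5 min before the agonist TRH (1 nM final). Dye loading lasted 2 h at 37 °C.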
% is scaled to controls: 0 for no effect and ±100 for the full control effect.

CCOC(=O)NC(O)C(Cl)(Cl)Cl (stereo unspecified)
inactive: Potency [1] | Potency [2] | Potency [3] | Potency [4] | outcome [5] | Potency [6] | Potency [7] | Potency [8] | Potency [9] | Potency [10] | max activation [11] -1.22% | outcome [12] | Potency [13] | Potency [14] | Potency [15] | Potency [16]

O=C(O)c1cc(Cl)ccc1Cl
inactive: Potency [1] | Potency [2] | Potency [3] | Potency [17] | Potency [4] | outcome [5] | Potency [6] | Potency [7] | Potency [8] | Potency [18] | Potency [9] | Potency [14] | Potency [15]

C=C(Cl)Cl
inactive: Potency [1] | Potency [2] | Potency [3] | Potency [4] | outcome [5] | Potency [6] | Potency [18] | Potency [9] | Potency [14] | Potency [15] | Potency [16]

CC(Cl)C(=O)O (stereo unspecified)
inactive: Potency [1] | Potency [2] | Potency [3] | Potency [17] | Potency [4] | outcome [5] | outcome [19] | Potency [6] | Potency [7] | Potency [8] | Potency [18] | Potency [10] | Potency [14] | Potency [15] | Potency [16]

O=C(Cc1ccccc1)c1ccccc1
inactive: Potency [1] | Potency [2] | Potency [3] | Potency [4] | outcome [5] | Potency [20] | outcome [19] | Potency [6] | Potency [7] | Potency [8] | Potency [18] | Potency [9] | Potency [14] | Potency [15] | Potency [16]

C=CCc1ccccc1O
inactive: Potency [1] | Potency [2] | Potency [3] | Potency [17] | Potency [4] | outcome [5] | outcome [19] | Potency [6] | Potency [8] | Potency [18] | Potency [9] | Potency [10] | Potency [14] | Potency [15] | Potency [16]

CCC1(CCC(C)C)C(=O)NC(=O)NC1=O
inactive: Potency [1] | Potency [2] | Potency [3] | Potency [17] | Potency [4] | outcome [5] | Potency [6] | Potency [7] | Potency [8] | Potency [18] | Potency [9] | Potency [14] | Potency [15] | Potency [16]

CCC1(CC)C(=O)NC(=O)NC1=O
inactive: Potency [1] | Potency [2] | Potency [3] | Potency [17] | Potency [4] | outcome [5] | outcome [19] | Potency [6] | Potency [7] | Potency [8] | Potency [18] | Potency [9] | Potency [10] | max activation [11] 0.212% | outcome [12] | Potency [13] | Potency [14] | Potency [15] | Potency [16]

CCC1(C2=NCCN2)Cc2ccccc2O1 (stereo unspecified)
inactive: Potency [1] | Potency [2] | Potency [3] | Potency [4] | outcome [5] | Potency [20] | outcome [19] | Potency [6] | Potency [7] | Potency [8] | Potency [18] | Potency [9] | Potency [10] | Potency [14] | Potency [15] | Potency [16]

O=P(OCC(Br)CBr)(OCC(Br)CBr)OCC(Br)CBr (stereo unspecified)
inactive: Potency [2] | Potency [3] | Potency [17] | Potency [4] | outcome [5] | outcome [19] | Potency [7] | Potency [18] | Potency [9] | Potency [14] | Potency [15] | Potency [16]
active: Potency [1] 5.8 µM | Potency [8] 69.5 µM | Potency [10] 55.2 µM and 51.7 µM

CCCCNC(=O)OCC#CI
active: Potency [6] 35.5 µM and 27.3 µM | Potency [8] 30.5 µM and 27.3 µM | Potency [9] 48.3 µM and 61.1 µM
inactive: Potency [1] | Potency [2] | Potency [3] | Potency [4] | outcome [5] | Potency [20] | outcome [19] | Potency [18] | Potency [10] | Potency [14] | Potency [15] | Potency [16]

C1CCNCC1
inactive: Potency [1] | Potency [2] | Potency [3] | Potency [17] | Potency [4] | outcome [5] | Potency [6] | Potency [7] | Potency [8] | Potency [9] | Potency [10] | Potency [14] | Potency [15] | Potency [16]

CC[N+]1(CCOC(=O)C(O)(c2ccccc2)c2ccccc2)CCCCC1
inactive: Potency [1] | Potency [2] | Potency [3] | Potency [17] | Potency [4] | outcome [5] | Potency [6] | Potency [7] | Potency [8] | Potency [18] | Potency [9] | Potency [10] | max activation [11] 0.456% | outcome [12] | Potency [13] | Potency [14] | Potency [15] | Potency [16]

CCc1cnc(C2=NC(C)(C(C)C)C(=O)N2)c(C(=O)O)c1 (stereo unspecified)
inactive: Potency [1] | Potency [2] | Potency [3] | Potency [4] | outcome [5] | Potency [20] | outcome [19] | Potency [6] | Potency [7] | Potency [8] | Potency [18] | Potency [9] | Potency [10] | Potency [14] | Potency [15] | Potency [16]

C1CS1
inactive: Potency [1] | Potency [2] | Potency [17] | Potency [4] | outcome [5] | Potency [20] | outcome [19] | Potency [6] | Potency [8] | Potency [9] | Potency [10] | Potency [14] | Potency [15] | Potency [16]

CN1CC[C@]23c4c5ccc(O)c4O[C@H]2[C@@H](O)CC[C@H]3[C@H]1C5
inactive: Potency [1] | Potency [2] | Potency [17] | Potency [4] | outcome [5] | outcome [19] | Potency [6] | Potency [7] | Potency [8] | Potency [18] | Potency [9] | Potency [10] | Potency [14] | Potency [15] | Potency [16]
